Our source for the MAPPIT interaction score values is the supplement of paper PMC10105736.

Common to all, as to experiment: MAPPIT interaction score (arbitrary units); higher = stronger binary interaction signal, active = hit call of the paper
One test concerns the target Bfc. The conditions noted are these: MAPPIT configuration: N-C; pair source set: screen_4.
In a further test the target is CG17376. The conditions noted are these: MAPPIT configuration: N-N; pair source set: screen_1.
The target of another test is CG42565. To be noted: MAPPIT configuration: N-C; pair source set: screen_4.
For the next test, the target named is CG42688. The conditions noted are these: MAPPIT configuration: N-C; pair source set: screen_4.
The target in another test is aspr. The conditions noted are these: MAPPIT configuration: N-N; pair source set: Curagen_low_conf.
In a further test the target is fok. The conditions noted are these: MAPPIT configuration: N-C; pair source set: screen_3.
A further test concerns the target BicD. The conditions noted are these: MAPPIT configuration: N-C; pair source set: Lit-BM-16.
Another test has as its target BEAF-32. To be noted: MAPPIT configuration: N-N; pair source set: screen_1.
A further test addresses Bet1. The conditions noted are these: pair source set: Lit-BM-16.
The target in a further test is Ass. To be noted: MAPPIT configuration: N-N; pair source set: Curagen_high_conf.
A further test deals with Atx-1. To be noted: MAPPIT configuration: N-C; pair source set: screen_4.
The target of a further test is Arv1. To be noted: MAPPIT configuration: N-C; pair source set: RRS.
A further test concerns the target Baldspot. The conditions noted are these: MAPPIT configuration: N-C; pair source set: screen_4.
The next test addresses EMC5. To be noted: MAPPIT configuration: N-C; pair source set: screen_3.
The next test has as its target Ude. To be noted: MAPPIT configuration: N-C; pair source set: screen_3.
A further test deals with BORCS6. The conditions noted are these: MAPPIT configuration: N-C; pair source set: screen_3.
The next test has as its target Atg16. To be noted: MAPPIT configuration: N-C; pair source set: Lit-BM-16.
Another test concerns the target Bin1. To be noted: MAPPIT configuration: N-N; pair source set: Lit-BM-16.
Another test concerns the target Dhx15. The conditions noted are these: MAPPIT configuration: N-N; pair source set: DPIM.
In another test the target is p53. To be noted: MAPPIT configuration: N-N; pair source set: Finley_Y2H.

Values without a mark were called inactive.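 The calls were made as follows: active = MAPPIT score above the 99th percentile of random reference set scores in the same batch; inactive = at or below it.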
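Also: HEK293T cells with Epo stimulation, STAT-responsive firefly luciferase reporter, fold induction versus unstimulated cells divided by the larger fold induction of two negative controls lacking either bait or prey.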

B1: disco (protein)
chain: MEHIMNPFMSPAYLLGHGPHSHQHVHSHLPSHPQPNAASPASSPGGSSGSGSGSAAGSGTGSGSSLKPRRWGSPPINLAGQFINPATGKKRVQCSICFKTFCDKGALKIHFSAVHLREMHKCTVEGCNMVFSSRRSRNRHSANPNPKLHSPHIRRKISPHDGRTAQQFPVFSPGTAAAAAAVAGRLPVAFPGLLPPPPPHHGHHPYVMFGGQAGLHGLGLLSTGCQDPDSGSVDNEQDADPEDDNDFVYVDMQANSSSPAASSEDQEEHERDNEQDEEMHCSLSLASSSSIAADEERAADQPLDFSLHKRRKSEQDREQEQEQEQEREREAEKEQEQDVESDKEHEPEQEHELEREKRSPSDAFSMDQLLGKRKRHDSTASSSACSTAAASSASSSSASASANPPQTSIKMDLDPDSDSAYMTSRRQMLPLPVLDLEEHHHLRLLQTQMFAAAAAAAATSQAPPTAFLPAGSPVDLAKDSPPMWSLLSEMYRSMLLKTQHQQYNHHHQLQQQHQQEQHHHLTLSHHHQEQHHHLGHHHMGHHHHHHHQHHQQQPQQQSPAATNAPISV
In the case of B1, the MAPPIT interaction score in the test with Bfc is 1.54; with CG17376 it was 0.354; in the test with CG42565, 2.57; with CG42688, 2.18; in the test with aspr it was -0.256; in the test with fok, 0.776.

B2: BicD (protein)
chain: MSSASNNGPSADQSVQDLQMEVERLTRELDQVSSASAQSAQYGLSLLEEKSALQQKCEELETLYDNTRHELDITQEALTKFQTSQKVTNKTGIEQEDALLNESAARETSLNLQIFDLENELKQLRHELERVRNERDRMLQENSDFGRDKSDSEADRLRLKSELKDLKFRETRMLSEYSELEEENISLQKQVSSLRSSQVEFEGAKHEIRRLTEEVELLNQQVDELANLKKIAEKQMEEALETLQGEREAKYALKKELDGHLNRESMYHISNLAYSIRSNMEDNASNNSDGEEENLALKRLEADLSTELKSPDGTKCDLFSEIHLNELKKLEKQLESMESEKTHLTANLREAQTSLDKSQNELQNFMSRLALLAAHVDALVQLKKQIDVKEQGKEGGQKKDELEQQLRALISQYANWFTLSAKEIDGLKTDIAELQKGLNYTDATTTLRNEVTNLKNKLLATEQKSLDLQSDVQTLTHISQNAGQSLGSARSTLVALSDDLAQLYHLVCTVNGETPTRVLLDHKTDDMSFENDSLTAIQSQFKSDVFIAKPQIVEDLQGLADSVEIKKYVDTVSDQIKYLKTAVEHTIDMNKHKIRSEGGDALEKVNTEEMEELQEQIVKLKSLLSVKREQIGTLRNVLKSNKQTAEVALTNLKSKYENEKIIVSDTMSKLRNELRLLKEDAATFSSLRAMFAARCEEYVTQVDDLNRQLEAAEEEKKTLNQLLRLAVQQKLALTQRLEEMEMDREMRHVRRPMPAQRGTSGKSSFSTRPSSRNPASSNANPF
As for B2, in the test with BicD, the MAPPIT interaction score is -0.381.

B3: Sry-delta (protein)
chain: MDTCFFCGAVDLSDTGSSSSMRYETLSAKVPSSQKTVSLVLTHLANCIQTQLDLKPGARLCPRCFQELSDYDTIMVNLMTTQKRLTTQLKGALKSEFEVPESGEDILVEEVEIPQSDVETDADAEADALFVELVKDQEESDTEIKREFVDEEEEEDDDDDDEFICEDVDVGDSEALYGKSSDGEDRPTKKRVKQECTTCGKVYNSWYQLQKHISEEHSKQPNHICPICGVIRRDEEYLELHMNLHEGKTEKQCRYCPKSFSRPVNTLRHMRMHWDKKKYQCEKCGLRFSQDNLLYNHRLRHEAEENPIICSICNVSFKSRKTFNHHTLIHKENRPRHYCSVCPKSFTERYTLKMHMKTHEGDVVYGVREEAPADEQQVVEELHVDVDESEAAVTVIMSDNDENSGFCLICNTNFENKKELEHHLQFDHDVVLK
As to B3, the MAPPIT interaction score in the test with BEAF-32 is 4.3 (active).

B4: Gos28 (protein)
chain: MGGSSYDVLRKQARSLENEIDLKLVAFSKIGAGSGGGGSGGLGGVDTSPLLGEHVFDSLSEEIEQMLEKLSSLNESMSDLPASGAAAMHTLQRHREILQGYRQEFNKICANHTMRIEREELLRGSGLATSSGSPSISGLNRREMYLKESGHLNSASHLVNDQINIAIETRDHLHAQRQAFKRLQTRFNDISNRFPLISSLIQRINIKKRRDSLILGAVIGFCVILLLLYAFN
With B4, the MAPPIT interaction score with Bet1 (MAPPIT configuration: N-C) was -0.272; with Bet1 (MAPPIT configuration: N-N), -0.1.

B5: Git (protein)
chain: MCFASSIIEAHRKLFIAPPDLDHSDPATPTISTRSKMPRGKSRLQTEVCGDCGAGDPSWASINRGILLCADCCSVHRSLGRHISIVKSLRQGNWEPSVLNFVNSLNAHGANSVWEHHLLDGSTNSTGGKHVPRWRKPTPKDALHPTKSDFIKAKHVNLTFVLKPSLQDDDDGNGSAGCLEQELSRQLHASVRTSNLETSLRFLVQGADPNYYHEDKLSTPLHMAAKFGQASQIEMLLIYGADVNALDGNGMTPLELARANNHNTIAERLLDAMYDVTDRIITFLGGKKPDHASGRHMIIPDANGADISEQLKIARGKLQLVPNKMFEELVMDLYDEVDRRECEAIWSTSTLNADHATVPFLPANPFLSATRNQGRQKLARFNRAEFTGLLTDVLVDAMRRQNMANLRPMDAPVAGHQSLQSLPYANNSMLLGSFEQGGHDPNLSDDEPIYDPVASDDDYAPVPPMAQQAIVHTPPRSANSHNEMETLRKQLNDYKSEINQLKNVVQMLSSENTQLKSKFSSASNNSVYDEPLRIDLSLSSPDTEHEPLSLPEGGTANGESGSSNDSSNQSTIKRPASMYERRLVPNVAKGNTDIRNTTSMYQMAGDGKPFGEEVKVRSDLVTRRLKELIRAMQPVPEDQKQSIAPHGELIRSAVTDLIALYANLPPNASDPSRETLKLLTRQNILIQHECENLQKAIEADDKQAIQKNTLEVRDCAFHIASAIKTLVLQFY
Turning to B5, the MAPPIT interaction score in the test with Ass was -0.0648.

B6: CG9132 (protein)
chain: MEYESVLIVKPEVFIYKIPPRASNRGYRAGDWNLKEPTWTGRMRLVAKGTAVVLKLEDKTSGALFANCPIDTYPGVAIEAVSDSSRYFVIRVQDDNGRSAFLGLGFGDRSDSFDLNVALQDHFKWVKNQEQIEKEKTEPKQELDLGFKEGETIKINMRITKKDGSEGSSRTGKNKGSSGVLPPPPGGLGKIAPPPAAAAANTTVRQSPGVSPAHRPAAGGSEWTDYASAGGNQGQQNSANANWVQF
With B6, the MAPPIT interaction score in the test with Atx-1 is 2.48.

B7: Drak (protein)
chain: MFTEKGIFPIGDGLLDVDADRLKGLLVSCPDINEIYEVEQTPFARGKFAAVRRAIHKNTGSHFAAKFLKRRRRAQSSDKEIKHEIAVLMLCEGEDNIVNLNAVHETRSDTALLLELATGGELQTILDNEECLTEAQARHCMREVLKALKFLHDRSIAHLDLKPQNILLAGERIEDGLKLCDFGISRVVCEGINVREMAGTPDYVAPEVLQYEPLSLLTDIWSVGVLTYVLLSGFSPFGGDTKQETFLNISQCALTFPDNLFGGVSPVAIDFIRRALRIKPNDRMNATGCLDHIWLKDDCSLDRQIYLQPQSDAEEEEEEDVDDDVEDEEEEEQVEEEEEETQNVEEPTTEAPQQQQQPVQQHQLAKSGQIHSKPTHNGHHRANSGGSISKIPIATSKLQSTPSSETTTAIHTLTSNSNGHVHKPTQIVTPTRRASDSDKENTYTATFVKKPVATIQLGSSNGIEDATVVATLTLFPDAPTTPKVIRKTPTGESNGSATSVKALVKKFQLEDSSGSAVARRSGGAVTSSSGLHSPTTTSVRLNSIRRASEPLTTVYKKQTSQNGCSSTSNPSSSPGSSPTTSGSTATLLIHSQRLGNSTAPASHCVAVPATATATSSASSSNSSSGKSTSAAHHLHHHHMHHHHHHHHHHVVIAAKNAAAVAATNNLSLDQGIIC
Turning to B7, in the test with Arv1, the MAPPIT interaction score is 2.34.

B8: oxt (protein)
chain: MEQSVSARWLKRYRAFFLILLLIVAIQLFLAYKSLDIVGGGSGSGFDAAEAPASPPPPHAQARVQPPARTKLTAQQLGFQPECDILAREAISALQRAKTKDCREHIAQIACAIQAGRFYAPQLRSSCPAGNHTANVSLGCFKDEKDRRLLAGYYSSSKTSNSPAKCVELCLQSGYPYAGVQYGRECFCGYDPPPKASKLPDSSCNTKCLGNAKEICGGFYAMNIYETGIAKFTAQLAATTPSEETKRVRIAFLLTLNGRALRQVHRLLKALYAPEHVYYIHVDERQDYLYRKLLELESKFPNIRLARKRFSTIWGGASLLTMLLQCMEDLLQSNWHWDFVINLSESDFPVKTLDKLVDFLSANPGRNFVKGHGRETQKFIQKQGLDKTFVECDTHMWRIGDRKLPAGIQVDGGSDWVALSRPFVGYVTHPREDDELLQALLKLFRHTLLPAESFFHTVLRNTKHCTSYVDNNLHVTNWKRKQGCKCQYKHVVDWCGCSPNDFKPEDWPRLQATEQKSLFFARKFEPVINQAVLLQLEEWLYGPYTSEYANLHGYWQSLYHHEDVHGSGDDLARSIGDSVMRLSARQAKLYPLELIELTHYLHRDQYKGFLVRYRARGSTGKPLHLETRVRPTQQGKLARNARFSKRLRNFEVSTDFDQKEQIARNFGKLLGPQSDLLLSYTLQANADSGAASHSYNLTLLWIDPLGRLQDFNELHVEDSTSDVINHSKTLLKHPITPGIWTAKLIGRNSIYAQLKFLIAPLAYYKGYPLAKSSDAEALNAGLTVALPEDFEMPVEWQQHLQTDDEQFTMREESLAKGKMLGQELHSWIDGLVGQFFQLRESCVVEADSEVSLPLCSDAPWSSLAPDPKSDVDALLK
As to B8, the values for the MAPPIT interaction score in the test with Baldspot, with EMC5 and with Ude were 0.0528, -0.000675 and 0.189, respectively.

B9: Blos1 (protein)
chain: MLTSMVKEHHKEQAKRKQEQEVRRKEAIEASNELTQSLVDTLNVGVAQAYLNQKRLDAEAKQLHLGATNFAKQTHQWLQLIDQFSTALKDLGDVENWARSIEGDMHTINQTLELAYKASRATQTSSGAGTSLEASTSASASANPSAT
With B9, the MAPPIT interaction score with BORCS6 is 2.8.

B10: Atg5 (protein)
chain: MAHDREVLRMIWEGQIGICFQADRDEIVGIKPEPFYLMISRLSYLPLVTDKVRKYFSRYISAEHQDGAVWFDFNGTPLRLHYPIGVLYDLLHPEEDSTPWCLTIHFSKFPEDMLVKLNSKELLESHYMSCLKEADVLKHRGLVISAMQKKDHNQLWLGLVNEKFDQFWAVNRRLMEPYGDLESFKNIPLRIYTDDDFTYTQKLISPISVGGQKKSLADLMAELSTPVRRAVGCRTHGIDLHEETQLQWMSEHLSYPDNFLHLSVDYKDV
Take B10: the MAPPIT interaction score in the test with Atg16 was 2.6.

B11: bcd (protein)
chain: MAQPPPDQNFYHHPLPHTHTHPHPHSHPHPHSHPHPHHQHPQLQLPPQFRNPFDLLFDERTGAINYNYIRPYLPNQMPKPDVFPSEELPDSLVMRRPRRTRTTFTSSQIAELEQHFLQGRYLTAPRLADLSAKLALGTAQVKIWFKNRRRRHKIQSDQHKDQSYEGMPLSPGMKQSDGDPPSLQTLSLGGGATPNALTPSPTPSTPTAHMTEHYSESFNAYYNYNGGHNHAQANRHMHMQYPSGGGPGPGSTNVNGGQFFQQQQVHNHQQQLHHQGNHVPHQMQQQQQQAQQQQYHHFDFQQKQASACRVLVKDEPEADYNFNSSYYMRSGMSGATASASAVARGAASPGSEVYEPLTPKNDESPSLCGIGIGGPCAIAVGETEAADDMDDGTSKKTTLQILEPLKGLDKSCDDGSSDDMSTGIRALAGTGNRGAAFAKFGKPSPPQGPQPPLGMGGVAMGESNQYQCTMDTIMQAYNPHRNAAGNSQFAYCFN
Consider B11, for which the MAPPIT interaction score with Bin1 was 0.579; with Dhx15, 1.72; in the test with p53, -0.0711.
